{"source": "the OligoGym collection", "data": [{"molecular_target": "PARP11", "assay": "pooled miR-30 sensor sort-seq; sequence = guide strand", "settings": "shRNA", "values": [{"sequence": "TTTTTTTCTTGAGCTGAGCCTT", "sensor-assay potency score (higher = more potent)": -0.839}, {"sequence": "TTAATCTGAGGCACACCTCTTT", "sensor-assay potency score (higher = more potent)": 0.16}, {"sequence": "TAAGCTGATATGGTACTTGAGT", "sensor-assay potency score (higher = more potent)": -0.461}, {"sequence": "TTGCGATCCATCGTCTTCCCAA", "sensor-assay potency score (higher = more potent)": -0.797}, {"sequence": "TTTAATTCGGTTGCGATCCATC", "sensor-assay potency score (higher = more potent)": -0.893}, {"sequence": "TATAAATTCACATAGCTCCCGT", "sensor-assay potency score (higher = more potent)": 0.0491}, {"sequence": "TTGAGTATTCACATTCTCCCAG", "sensor-assay potency score (higher = more potent)": -0.0297}, {"sequence": "TTTTTTCTTGAGCTGAGCCTTT", "sensor-assay potency score (higher = more potent)": -0.428}, {"sequence": "TAAAGCTTCCTTGACCACCGAG", "sensor-assay potency score (higher = more potent)": 0.0153}]}, {"molecular_target": "PATL1", "assay": "pooled miR-30 sensor sort-seq; sequence = guide strand", "settings": "shRNA", "values": [{"sequence": "TTGAGGTAGGTTCATTAGCTGT", "sensor-assay potency score (higher = more potent)": -1.61}, {"sequence": "TTTGTGCTTTCTGTCATCCATT", "sensor-assay potency score (higher = more potent)": -0.905}, {"sequence": "TTTTTCTCCTCTTGTCTCGAAC", "sensor-assay potency score (higher = more potent)": -1.11}, {"sequence": "TAGCAGGGTCTGAACTCTGTAG", "sensor-assay potency score (higher = more potent)": -0.715}, {"sequence": "TTTCTCAATTATAACAAGGGTT", "sensor-assay potency score (higher = more potent)": -0.533}, {"sequence": "TTATTCACACTAGAAACGGTAA", "sensor-assay potency score (higher = more potent)": -0.529}, {"sequence": "TGATCTTGATGACTGCTCCGGT", "sensor-assay potency score (higher = more potent)": 0.466}, {"sequence": "TTTTCGGATACACATGATCTGT", "sensor-assay potency score (higher = more potent)": -1.26}, {"sequence": "TTTCGGATACACATGATCTGTA", "sensor-assay potency score (higher = more potent)": -0.0955}, {"sequence": "TATTCTGTTGCTGTCTCTGATG", "sensor-assay potency score (higher = more potent)": -1.31}, {"sequence": "TGTCACAACAGCATCAATCATT", "sensor-assay potency score (higher = more potent)": -0.773}, {"sequence": "TTTGTGTTGATTCTGTAGCAGG", "sensor-assay potency score (higher = more potent)": -0.627}]}, {"molecular_target": "PCDH11X", "assay": "pooled miR-30 sensor sort-seq; sequence = guide strand", "settings": "shRNA", "values": [{"sequence": "TTGATCTTAGCATTAGGCCCAC", "sensor-assay potency score (higher = more potent)": -0.682}, {"sequence": "TTAAGCAGCAAGTTCTTAGGGG", "sensor-assay potency score (higher = more potent)": 0.683}, {"sequence": "ATCAGTAACACTCACTTGCAAA", "sensor-assay potency score (higher = more potent)": -1.63}, {"sequence": "TTTTCTGGCATTTCTTCTCGGA", "sensor-assay potency score (higher = more potent)": -0.435}, {"sequence": "TTTACTTTCATCACGTAGGTAT", "sensor-assay potency score (higher = more potent)": 0.803}, {"sequence": "TTCAGTGCTTTTGCGCACCAGT", "sensor-assay potency score (higher = more potent)": -0.711}, {"sequence": "AATAGTGACAAAATTAAGCAGC", "sensor-assay potency score (higher = more potent)": -0.804}, {"sequence": "TGTATCAGTAACACTCACTTGC", "sensor-assay potency score (higher = more potent)": 0.683}, {"sequence": "TTGAACTGCATAGCAGTTGTCA", "sensor-assay potency score (higher = more potent)": -0.535}, {"sequence": "TAACTACTTTGATTGAACGTAT", "sensor-assay potency score (higher = more potent)": -0.315}, {"sequence": "TTGTAGGACTACATACATCATA", "sensor-assay potency score (higher = more potent)": -0.797}]}, {"molecular_target": "PCDHA4", "assay": "pooled miR-30 sensor sort-seq; sequence = guide strand", "settings": "shRNA", "values": [{"sequence": "TTTTCTAGTAATCTCACCTTAT", "sensor-assay potency score (higher = more potent)": -0.448}, {"sequence": "TCTCTGTCTAAAGATTTCCGTA", "sensor-assay potency score (higher = more potent)": -0.816}, {"sequence": "TTGGATTTCACATTTGGCGAAA", "sensor-assay potency score (higher = more potent)": -0.705}, {"sequence": "TTTGTCGGACACGCTGATCAGG", "sensor-assay potency score (higher = more potent)": -0.74}, {"sequence": "TTCTACTTCCACAATAACTCTA", "sensor-assay potency score (higher = more potent)": 0.0225}, {"sequence": "ATGTCTTTGTCGGACACGCTGA", "sensor-assay potency score (higher = more potent)": -1.17}, {"sequence": "TCTACTTCCACAATAACTCTAC", "sensor-assay potency score (higher = more potent)": 0.0889}, {"sequence": "TTCAAAGTCAATATATCCCTTT", "sensor-assay potency score (higher = more potent)": 0.476}]}]}
